Where “and” joins values, the source holds several entries; their conditions need not be identical. Identical values can stand only once. Unmarked numbers belong to inactive results. Inconclusive results are not listed. Where a call stands in place of a potency, no number is given. Calls of active or inactive are those of the source. Unless noted, calls follow the shape of the dose curve; as a rule, active = well fitted curve in the direction sought with a large enough effect; inconclusive = small, poorly fitted or top-dose-only effect, or another doubt; inactive = no such curve, though single readings can be large; an effect the other way counts as inactive or inconclusive.
Columns and labels:
[1] = target: Mitogen-activated protein kinase 10 (Mus musculus) (UniProt Q61831); assay: JNK3 AlphaScreen Assay (AID 530; active = well fitted curve in either direction with a large enough effect, not every such curve was filed as active;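 also: kinase came from lysate of stimulated human HepG2 cells; signal reports phosphorylation of biotinylated GST-cJun 1-79 at Ser73 with 10 µM ATP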)
Summary of the method: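 Pre-activated (IL-1β/TNFα) JNK3 in HepG2 lysates phosphorylates biotin-GST-cJun(1-79), 10 uM ATP; anti-phospho-cJun(Ser73) AlphaScreen read at room temperature, pH 7.6 Tris buffer. Compounds pre-incubated 15 min as titrations.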

[2] = Cell Viability - N2a (AID 540); details: N2a mouse neuroblastoma cell viability; activity change, negative = cytotoxicity: at 92.2 µM (top of the series);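 also: cells exposed to compound for 40 h at 37 °C; nearly all actives have a fitted effect of over 45% in size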
Summary of the method: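 Luminescent ATP signal (CellTiter-Glo, 20 min at room temperature) served as the viability read-out after N2a cells were treated with compounds for 40 hours at 37 °C. Concentration-response data were fitted to the Hill equation for AC50.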

[3] = Cell Viability - Renal Proximal Tubule (AID 545); also: nearly all actives have a fitted effect of over 40% in size
Summary of the method: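 Viability taken as intracellular ATP (CellTiter-Glo luminescence) after 40 hr, 37 °C compound treatment of primary proximal tubule cells from rat kidney, 1000 cells/well; Hill-equation fits of qHTS concentration-response data gave AC50.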

[4] = Cellular Toxicity (caspase-3) SHSY5Y (AID 657)
Summary of the method: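 Luminescent Caspase-Glo 3/7 read-out, 1 hr room temperature, follows 16 hours of compound treatment of SH-SY5Y cells at 37 °C. Normalization: DMSO basal, 10 uM staurosporine as 100%; AC50 values from Hill-equation concentration-response fits.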

[5] = target: Cytochrome P450 3A4 (Homo sapiens) (UniProt P08684); assay: qHTS Assay for Inhibitors and Substrates of Cytochrome P450 3A4 (AID 884); also: nearly all actives have a fitted effect of over 50% in size
Summary of the method: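 20 nM human CYP3A4 with 25 uM Luciferin-PPXE (at KM) in 200 mM KPO4, preincubated 10 min with compound; NADPH regeneration started a 60 min RT reaction. Luciferin detected by luminescence, normalized to 57 uM ketoconazole as full inhibition.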

[6] = MultiTox-Fluor Cytotoxicity Assay - LYMP1-002 - Dead Cells (AID 960); also: nearly all actives have a fitted effect of over 60% in size
Summary of the method: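 LYMP1-002 cells 2500/well; 5 hr 37 C pre-incubation; compound 16 hr 37 C; MultiTox-Fluor reagent 60 min RT; dead-cell fluor Ex/Em 485/520. Norm. to DMSO (0%) vs 15 uM tetraoctylammonium bromide (100%); Hill AC50.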

[7] = Cell Viability - LYMP1-002 - Assay at 24 hr (AID 993)
Summary of the method: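 Cells plated 2500/well, 5 hr 37 C; compounds added, 24 hr 37 C; CellTiter-Glo added, 30 min RT; luminescence read. Tetraoctylammonium bromide positive control. Hill-equation AC50.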

[8] = target: Peroxisome proliferator-activated receptor gamma (Homo sapiens) (UniProt P37231); assay: qHTS assay for small molecule agonists of peroxisome proliferator-activated receptor gamma signaling (AID 588536; active = well fitted curve in the direction sought with a large enough effect in the signal ratio, with a control signal flat, not every such curve was filed as active; the % refers to the signal ratio)
Summary of the method: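 PPAR-gamma-UAS-bla HEK293 cells in medium with 1% charcoal/dextran-treated FBS were exposed to compounds for 16 h at 37 C. Beta-lactamase activity was read with CCF4 substrate (405 nm excitation, 460/530 nm emission).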

[9] = target: Vitamin D3 receptor (Homo sapiens) (UniProt P11473); assay: qHTS assay for small molecule antagonists of vitamin D receptor signaling (AID 588541; calls by dose curve;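 also: receptor activated by calcitriol during compound treatment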)
Summary of the method: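 VDR-UAS-bla HEK293T cells in 2% charcoal-stripped FBS were stimulated with 1-alpha,25-dihydroxyvitamin D3 (3 nM final) plus compound for 16 h at 37 C. The beta-lactamase CCF4 readout was normalized to 50 nM agonist and DMSO, and Hill fits gave IC50.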

[10] = target: Thyroid hormone receptor beta (Homo sapiens) (UniProt P10828); assay: qHTS assay for small molecule antagonists of thyroid hormone receptor beta signaling (AID 588547; active = well fitted inhibition curve with a large enough effect in the signal ratio, with a control signal flat, not every such curve was filed as active; the % refers to the signal ratio;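 also: cells stimulated with 0.4 nM T3 agonist during compound exposure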); details: TR-UAS-bla HEK293, beta-lactamase ratio, antagonist mode, 18 h
Summary of the method: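 TR-UAS-bla GripTite HEK293 cells in 2% charcoal/dextran FBS medium; compounds 0.59 nM to 92 uM with T3 at 0.4nM final, 18 h at 37 C. Beta-lactamase read by CCF4 fluorescence (460/530 nm); Hill fits gave IC50 and efficacy.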

[11] = target: Voltage-gated inwardly rectifying potassium channel KCNH2 (Homo sapiens) (UniProt Q12809); assay: qHTS Assay for Small Molecule Inhibitors of the Human hERG Channel Activity (AID 588834);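 also: top concentration of the series differs between compounds; lower thallium flux fluorescence means stronger hERG block; nearly all actives have a fitted effect of over 50% in size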
Summary of the method: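 Kinetic FDSS fluorescence; U2OS + hERG BacMam (~100 virus particles/cell); FluxOR Tl+ flux; ~10 min cpd; AC50 (Hill).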

[12] = qHTS assay for small molecule disruptors of the mitochondrial membrane potential - 1 hr assay (AID 651754; calls by dose curve; also: nearly all actives have a fitted effect of over 35% in size; also: potency is read from the fitted curve at half-maximal effect)
Summary of the method: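 HepG2, 2,000 cells/well, overnight attachment; cpd or DMSO 1 hr, 37C/5% CO2; Mito-MPS dye 30 min, 37C; fluorescence monomer (490/535) and aggregate (540/590).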

[13] = qHTS assay for small molecule disruptors of the mitochondrial membrane potential - 5 hr assay (AID 651755; calls by dose curve; also: nearly all actives have a fitted effect of over 40% in size; also: potency is read from the fitted curve at half-maximal effect)
Summary of the method: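 HepG2 cells (2,000/well), attached overnight, exposed to compound 5 hr at 37C, then Mito-MPS dye 30 min. Fluorescence read for monomers (490/535 nm) and aggregates (540/590 nm).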

[14] = target: Tumor necrosis factor (Homo sapiens) (UniProt P01375); assay: qHTS assay to identify small molecules that stimulate Tumor Necrosis Factor-alpha (TNF-alpha) secretion (AID 651757; active = well fitted curve in the direction sought with a large enough effect in the signal ratio; the % refers to the signal ratio)
Summary of the method: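 Read-out is HTRF, a TR-FRET sandwich of cryptate- and XL665-labeled anti-TNF-alpha antibodies detecting cytokine secreted by THP-1 cells. Cells had been incubated with test compounds at 37 C for 17 hrs beforehand.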

[15] = target: Nuclear receptor ROR-gamma (Homo sapiens) (UniProt P51449); assay: qHTS assay for small molecule antagonists of the retinoid-related orphan receptor gamma (ROR-gamma) signaling pathway (AID 651802);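 also: CHO cells with doxycycline-induced ROR-gamma expression; luciferase reporter luminescence driven by ROR response element; nearly all actives have a fitted effect of over 60% in size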
Summary of the method: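 CHO, TET-inducible ROR + RORE-LUC reporter, 1536-well qHTS. Compound pinned, doxycycline added, 16hr 37C/5% CO2. ONE-Glo, 30 min RT, luminescence; signal drop scored as antagonism.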

[16] = qHTS assay for small molecule agonists of the antioxidant response element (ARE) signaling pathway measured by Nrf2-dependant transcriptional activity - cell viability counter screen (AID 720653; active = well fitted curve in the direction sought with a large enough effect in the repeat runs; an effect the other way counts as inactive or inconclusive); details: ARE-bla HepG2 viability, CellTiter-Glo ATP luminescence, 16 h; stronger effect = lower value
Summary of the method: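 ARE-bla HepG2 cells treated with compounds for 16 h at 37C; this counter screen measures viability as intracellular ATP by CellTiter-Glo luminescence after 30 min at room temperature.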

[17] = qHTS assay for cell viability of HEK293 cells (AID 743288); details: ATP luminescence (CellTiter-Glo), 18 h, stronger effect = lower value; also: nearly all actives have a fitted effect of over 50% in size
Summary of the method: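 Total intracellular ATP, measured with a luciferase-coupled reagent, indicates the number of viable HEK293 cells. Exposure to test chemicals lasts 18 h at 37 C in 1,536-well format at 2,000 cells/well.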

[18] = target: Nuclear receptor subfamily 1 group I member 2 (Rattus norvegicus) (UniProt Q9R1A7); assay: qHTS assay for small molecule activators of the rat pregnane X receptor (rPXR) signaling pathway (AID 651751; call rule not given here); details: rPXR reporter cells, luciferase (One-Glo), 24 h
[19] = qHTS assay for small molecule activators of the human pregnane X receptor (PXR) signaling pathway (AID 720659; call rule not given here)
[20] = Cell Viability - LYMP2-023 (AID 975);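 also: cellular ATP measured by luciferase luminescence as viability proxy; cells exposed to compound for 24 hours at 37 °C; nearly all actives have a fitted effect of over 55% in size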
Summary of the method: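 2500 cells/well, 5 hr 37 C; cpd 24 hr 37 C; CellTiter-Glo, 30 min RT; luminescence. qHTS conc-response, Hill fit -> AC50. Pos ctrl tetraoctylammonium bromide.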

Nuclear receptor ROR-gamma (Homo sapiens), sequence (P51449 whole entry, looked up): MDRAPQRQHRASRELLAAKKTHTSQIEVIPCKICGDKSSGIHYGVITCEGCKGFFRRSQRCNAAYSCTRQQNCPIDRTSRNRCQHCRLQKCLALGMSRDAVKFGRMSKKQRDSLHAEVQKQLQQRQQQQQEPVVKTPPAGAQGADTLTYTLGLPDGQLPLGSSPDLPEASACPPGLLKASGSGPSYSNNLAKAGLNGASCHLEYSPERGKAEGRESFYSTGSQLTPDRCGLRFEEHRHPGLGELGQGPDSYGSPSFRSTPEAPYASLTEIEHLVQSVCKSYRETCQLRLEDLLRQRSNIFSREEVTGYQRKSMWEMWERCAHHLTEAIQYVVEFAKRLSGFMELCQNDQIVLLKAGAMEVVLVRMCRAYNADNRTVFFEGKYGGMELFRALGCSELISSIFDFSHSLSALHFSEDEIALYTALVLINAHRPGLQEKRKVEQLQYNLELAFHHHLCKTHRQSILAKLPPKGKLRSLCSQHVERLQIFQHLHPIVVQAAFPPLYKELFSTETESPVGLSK
Tumor necrosis factor (Homo sapiens), sequence (P01375 whole entry, looked up): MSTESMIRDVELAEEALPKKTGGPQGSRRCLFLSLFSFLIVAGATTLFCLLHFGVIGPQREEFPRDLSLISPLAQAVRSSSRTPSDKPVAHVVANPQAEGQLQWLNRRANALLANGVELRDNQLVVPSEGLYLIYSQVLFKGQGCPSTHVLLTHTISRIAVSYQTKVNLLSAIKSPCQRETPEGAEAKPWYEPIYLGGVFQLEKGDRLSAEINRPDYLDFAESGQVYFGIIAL
Voltage-gated inwardly rectifying potassium channel KCNH2 (Homo sapiens), sequence (Q12809 whole entry, looked up): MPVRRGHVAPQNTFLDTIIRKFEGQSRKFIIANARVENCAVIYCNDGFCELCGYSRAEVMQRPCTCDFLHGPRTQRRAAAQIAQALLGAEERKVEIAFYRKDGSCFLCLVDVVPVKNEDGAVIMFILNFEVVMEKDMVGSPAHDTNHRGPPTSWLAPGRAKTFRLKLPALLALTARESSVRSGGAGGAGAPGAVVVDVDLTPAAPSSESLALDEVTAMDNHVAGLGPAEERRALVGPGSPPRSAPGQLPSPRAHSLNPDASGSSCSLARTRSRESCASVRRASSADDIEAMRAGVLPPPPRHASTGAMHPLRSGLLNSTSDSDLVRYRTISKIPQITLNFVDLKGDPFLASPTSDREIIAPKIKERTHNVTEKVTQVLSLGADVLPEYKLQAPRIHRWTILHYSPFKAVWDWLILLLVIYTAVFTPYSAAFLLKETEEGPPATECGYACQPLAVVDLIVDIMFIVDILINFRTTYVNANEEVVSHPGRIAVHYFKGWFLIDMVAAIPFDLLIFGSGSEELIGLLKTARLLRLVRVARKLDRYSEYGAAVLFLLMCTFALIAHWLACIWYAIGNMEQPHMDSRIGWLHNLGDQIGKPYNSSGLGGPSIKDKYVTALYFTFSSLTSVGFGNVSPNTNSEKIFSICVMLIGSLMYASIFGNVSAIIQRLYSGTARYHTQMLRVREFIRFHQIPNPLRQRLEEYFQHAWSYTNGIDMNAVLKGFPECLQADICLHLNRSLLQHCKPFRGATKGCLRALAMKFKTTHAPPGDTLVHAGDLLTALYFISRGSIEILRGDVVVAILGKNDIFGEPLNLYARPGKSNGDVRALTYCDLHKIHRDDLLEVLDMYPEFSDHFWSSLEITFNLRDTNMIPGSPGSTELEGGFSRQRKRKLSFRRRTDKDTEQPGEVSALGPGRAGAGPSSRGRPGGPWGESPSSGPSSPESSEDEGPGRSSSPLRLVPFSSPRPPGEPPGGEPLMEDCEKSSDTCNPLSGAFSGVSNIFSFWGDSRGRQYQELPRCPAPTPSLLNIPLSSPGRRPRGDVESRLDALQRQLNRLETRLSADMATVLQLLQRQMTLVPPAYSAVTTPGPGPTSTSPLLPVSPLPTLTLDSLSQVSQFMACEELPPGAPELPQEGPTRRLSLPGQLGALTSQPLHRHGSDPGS
Vitamin D3 receptor (Homo sapiens), sequence (P11473 whole entry, looked up): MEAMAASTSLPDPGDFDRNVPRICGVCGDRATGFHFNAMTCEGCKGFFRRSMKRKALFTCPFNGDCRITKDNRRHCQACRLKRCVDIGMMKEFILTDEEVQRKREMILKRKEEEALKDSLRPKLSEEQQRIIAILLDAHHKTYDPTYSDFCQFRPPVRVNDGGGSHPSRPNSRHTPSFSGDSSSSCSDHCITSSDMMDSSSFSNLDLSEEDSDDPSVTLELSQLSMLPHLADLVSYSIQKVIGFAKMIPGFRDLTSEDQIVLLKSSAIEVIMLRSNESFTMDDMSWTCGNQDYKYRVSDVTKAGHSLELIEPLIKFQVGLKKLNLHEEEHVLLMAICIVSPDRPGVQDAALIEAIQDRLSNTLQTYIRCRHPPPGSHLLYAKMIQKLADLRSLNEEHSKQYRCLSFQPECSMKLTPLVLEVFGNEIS
Peroxisome proliferator-activated receptor gamma (Homo sapiens), sequence (P37231 whole entry, looked up): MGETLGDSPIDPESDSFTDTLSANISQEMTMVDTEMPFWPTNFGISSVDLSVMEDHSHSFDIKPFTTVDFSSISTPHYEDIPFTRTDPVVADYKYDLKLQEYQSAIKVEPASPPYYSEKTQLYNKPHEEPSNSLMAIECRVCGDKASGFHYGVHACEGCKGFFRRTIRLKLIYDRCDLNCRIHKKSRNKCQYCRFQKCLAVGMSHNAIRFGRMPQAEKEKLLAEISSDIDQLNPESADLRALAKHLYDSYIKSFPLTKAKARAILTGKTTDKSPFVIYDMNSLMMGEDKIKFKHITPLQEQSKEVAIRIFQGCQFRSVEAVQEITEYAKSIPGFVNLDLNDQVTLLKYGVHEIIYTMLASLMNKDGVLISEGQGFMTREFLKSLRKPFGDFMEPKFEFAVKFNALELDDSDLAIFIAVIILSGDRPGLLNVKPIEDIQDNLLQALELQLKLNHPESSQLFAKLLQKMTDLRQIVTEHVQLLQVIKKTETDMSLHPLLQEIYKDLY
Nuclear receptor subfamily 1 group I member 2 (Rattus norvegicus), sequence (Q9R1A7 whole entry, looked up): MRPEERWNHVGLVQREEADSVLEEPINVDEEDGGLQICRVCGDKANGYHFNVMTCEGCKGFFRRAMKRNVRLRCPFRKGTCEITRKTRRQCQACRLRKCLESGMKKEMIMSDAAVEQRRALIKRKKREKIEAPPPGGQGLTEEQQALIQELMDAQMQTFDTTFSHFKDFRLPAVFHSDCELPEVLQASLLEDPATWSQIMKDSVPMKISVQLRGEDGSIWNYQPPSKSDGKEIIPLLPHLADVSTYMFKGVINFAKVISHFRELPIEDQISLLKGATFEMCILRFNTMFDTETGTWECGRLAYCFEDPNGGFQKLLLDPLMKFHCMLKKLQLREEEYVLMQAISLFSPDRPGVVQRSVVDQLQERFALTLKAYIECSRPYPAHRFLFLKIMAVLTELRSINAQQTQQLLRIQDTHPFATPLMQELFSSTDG
Thyroid hormone receptor beta (Homo sapiens), sequence (P10828 whole entry, looked up): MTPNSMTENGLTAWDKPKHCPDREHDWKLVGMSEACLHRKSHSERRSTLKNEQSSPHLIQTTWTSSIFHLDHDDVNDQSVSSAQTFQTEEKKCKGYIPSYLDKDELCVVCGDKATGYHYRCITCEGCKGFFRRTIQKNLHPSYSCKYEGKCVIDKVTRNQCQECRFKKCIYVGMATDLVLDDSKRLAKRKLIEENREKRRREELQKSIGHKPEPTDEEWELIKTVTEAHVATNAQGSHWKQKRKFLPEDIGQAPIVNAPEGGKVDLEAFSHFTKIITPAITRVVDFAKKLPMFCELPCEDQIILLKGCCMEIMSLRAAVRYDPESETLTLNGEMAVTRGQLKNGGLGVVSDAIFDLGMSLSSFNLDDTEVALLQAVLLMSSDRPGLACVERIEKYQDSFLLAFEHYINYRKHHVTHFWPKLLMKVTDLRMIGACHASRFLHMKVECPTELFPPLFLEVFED
Cytochrome P450 3A4 (Homo sapiens), sequence (P08684 whole entry, looked up): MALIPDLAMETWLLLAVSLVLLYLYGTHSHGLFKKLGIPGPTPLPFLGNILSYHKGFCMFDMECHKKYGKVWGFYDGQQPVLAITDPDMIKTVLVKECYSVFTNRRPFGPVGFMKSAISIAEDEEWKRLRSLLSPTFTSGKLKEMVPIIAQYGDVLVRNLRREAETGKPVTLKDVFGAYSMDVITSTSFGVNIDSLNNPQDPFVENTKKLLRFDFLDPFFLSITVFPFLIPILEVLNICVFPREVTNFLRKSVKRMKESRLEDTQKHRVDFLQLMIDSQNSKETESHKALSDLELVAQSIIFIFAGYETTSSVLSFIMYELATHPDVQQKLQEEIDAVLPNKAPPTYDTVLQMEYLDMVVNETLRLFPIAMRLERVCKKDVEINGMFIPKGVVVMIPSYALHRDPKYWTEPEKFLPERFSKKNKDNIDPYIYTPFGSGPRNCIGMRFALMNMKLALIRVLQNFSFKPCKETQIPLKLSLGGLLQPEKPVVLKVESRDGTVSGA

Row | Structure (SMILES) | Potency [1] | Potency [2] | outcome [3] | outcome [4] | Potency [5] | Potency [6] | Potency [7] | outcome [8] | outcome [9] | activity change % (negative = inhibition) [10] | Potency [11] | Potency [12] | Potency [13] | outcome [14] | Potency [15] | max response [16] | max response [17] | max response [18] | outcome [19] | Potency [20]
1 | O=NN1CCCCC1 | inactive | inactive | inactive | inactive | inactive | inactive | inactive | inactive | inactive | 8.23% | inactive | inactive | inactive | inactive | inactive | -0.59% | -2.6% | -1.74% | inactive | 
2 | Oc1ccc(Cl)c(Cl)c1 | inactive |  | inactive | inactive | inactive | inactive | inactive | inactive | inactive |  | inactive | 33.5 µM (active) | 42.2 µM (active) | inactive |  | -2.38% | 7.88% | -0.245% | inactive | inactive
3 | O=C(Cc1ccccc1)OCc1ccccc1 |  | inactive | inactive | inactive | inactive | inactive | inactive | inactive | inactive | 0.158% | inactive | inactive | inactive | inactive | inactive | -10.2% | -0.778% | -0.53% | inactive | inactive
4 | CC(C)(C)c1ccccc1O | inactive | inactive |  | inactive | inactive | inactive | inactive | inactive | inactive | 3.5% and 10.7% | inactive |  |  | inactive | inactive | -8.15% and -10.7% |  | -1.16% and -0.87% | inactive | inactive
5 | CCCCCOC(=O)c1ccccc1C(=O)OCCCCC |  | inactive |  | inactive |  |  | inactive | inactive | inactive | 15.4% and 2.77% |  | inactive | inactive | inactive | inactive | 0.29% and 4.72% | 4.12% and -1.01% | 4.64% and 1.43% | inactive | inactive
6 | C=CC=O | inactive | inactive | inactive | inactive | inactive | inactive | inactive | inactive | inactive | 2.84% | inactive |  |  | inactive | inactive | 9.03% | -14.3% | 1.01% | inactive | inactive
7 | O=[N+]([O-])c1ccc(Cl)cc1 |  | inactive | inactive | inactive | inactive | inactive | inactive |  | inactive | 3.07% and -2.63% | inactive | inactive | inactive | inactive | inactive | -7.74% and 0.776% |  | 5.34% and 1.87% | inactive | inactive
8 | ClCCBr | inactive | inactive | inactive | inactive | inactive | inactive | inactive | inactive |  | 0.0673% | inactive | inactive | inactive | inactive | inactive | -7.21% | -0.276% | -0.231% | inactive | 
9 | CCC/C=N/O | inactive | inactive |  | inactive | inactive | inactive | inactive | inactive | inactive | 3.59% | inactive | inactive | inactive | inactive | inactive |  | 1.47% | -0.891% | inactive | inactive
10 | O=C(O)C(Cl)(Cl)Br | inactive | inactive | inactive | inactive | inactive | inactive | inactive | inactive | inactive | -3.52% | inactive | inactive | inactive | inactive | inactive | -4.89% | 5.15% | 3.3% | inactive | inactive
11 | c1ccc(P(c2ccccc2)c2ccccc2)cc1 |  | inactive | inactive | inactive | inactive |  |  | inactive | inactive | 5.79% |  |  | inactive | inactive | inactive | -10.4% | -11.3% | 2.64% |  | inactive
12 | ClP(Cl)(Cl)(Cl)Cl | inactive | inactive | inactive | inactive | inactive | inactive | inactive | inactive | inactive | -5.32% | inactive | inactive | inactive | inactive | inactive | -1.82% | -14.3% | 0.805% | inactive | inactive
13 | O=S(=O)(Cl)c1ccccc1 | inactive | inactive | inactive |  | inactive | inactive | inactive | inactive | inactive | -1.94% and -0.791% | inactive |  | inactive | inactive |  | 9.62% and -3.03% | 1.81% and -4.13% | -0.19% and -2.18% | inactive | inactive
14 | Cc1ccc2c(C)cccc2c1 | inactive | inactive | inactive | inactive | inactive |  | inactive | inactive | inactive | 8.64% | inactive | inactive | inactive | inactive | inactive | -2.91% |  | -3.71% | inactive | inactive
